Laboratory results: ChEMBL document CHEMBL1961873, “Compounds: GSK PKIS; Assays: Nanosyn kinase panel” (2012)

Columns and labels:
[1] = target: 5'-AMP-activated protein kinase catalytic subunit alpha-2 (Homo sapiens) (UniProt P54646); conditions: at 1 µM
[2] = target: T1, NUAK family SNF1-like kinase 1 (Homo sapiens) (UniProt O60285); conditions: at 0.1 µM
T1 sequence (whole entry): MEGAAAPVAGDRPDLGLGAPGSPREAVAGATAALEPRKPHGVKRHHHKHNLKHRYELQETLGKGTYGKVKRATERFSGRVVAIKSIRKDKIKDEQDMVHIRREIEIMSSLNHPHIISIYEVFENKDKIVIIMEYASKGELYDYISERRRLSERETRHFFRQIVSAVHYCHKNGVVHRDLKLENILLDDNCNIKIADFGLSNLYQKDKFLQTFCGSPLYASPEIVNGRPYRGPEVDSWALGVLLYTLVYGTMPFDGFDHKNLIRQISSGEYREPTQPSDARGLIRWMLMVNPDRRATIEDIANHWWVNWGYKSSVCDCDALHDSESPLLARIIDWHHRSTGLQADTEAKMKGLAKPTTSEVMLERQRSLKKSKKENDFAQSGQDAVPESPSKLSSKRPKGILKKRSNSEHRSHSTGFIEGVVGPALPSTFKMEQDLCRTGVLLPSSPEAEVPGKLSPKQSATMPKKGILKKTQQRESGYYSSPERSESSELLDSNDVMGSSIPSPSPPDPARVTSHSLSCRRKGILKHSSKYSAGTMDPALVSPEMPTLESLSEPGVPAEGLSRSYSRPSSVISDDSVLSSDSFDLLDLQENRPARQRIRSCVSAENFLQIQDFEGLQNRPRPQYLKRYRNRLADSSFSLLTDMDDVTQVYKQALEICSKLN

[3] = target: T1, NUAK family SNF1-like kinase 1 (Homo sapiens); conditions: at 1 µM
[4] = target: T2, Serine/threonine-protein kinase BRSK1 (Homo sapiens) (UniProt Q8TDC3); conditions: at 0.1 µM
T2 sequence (whole entry): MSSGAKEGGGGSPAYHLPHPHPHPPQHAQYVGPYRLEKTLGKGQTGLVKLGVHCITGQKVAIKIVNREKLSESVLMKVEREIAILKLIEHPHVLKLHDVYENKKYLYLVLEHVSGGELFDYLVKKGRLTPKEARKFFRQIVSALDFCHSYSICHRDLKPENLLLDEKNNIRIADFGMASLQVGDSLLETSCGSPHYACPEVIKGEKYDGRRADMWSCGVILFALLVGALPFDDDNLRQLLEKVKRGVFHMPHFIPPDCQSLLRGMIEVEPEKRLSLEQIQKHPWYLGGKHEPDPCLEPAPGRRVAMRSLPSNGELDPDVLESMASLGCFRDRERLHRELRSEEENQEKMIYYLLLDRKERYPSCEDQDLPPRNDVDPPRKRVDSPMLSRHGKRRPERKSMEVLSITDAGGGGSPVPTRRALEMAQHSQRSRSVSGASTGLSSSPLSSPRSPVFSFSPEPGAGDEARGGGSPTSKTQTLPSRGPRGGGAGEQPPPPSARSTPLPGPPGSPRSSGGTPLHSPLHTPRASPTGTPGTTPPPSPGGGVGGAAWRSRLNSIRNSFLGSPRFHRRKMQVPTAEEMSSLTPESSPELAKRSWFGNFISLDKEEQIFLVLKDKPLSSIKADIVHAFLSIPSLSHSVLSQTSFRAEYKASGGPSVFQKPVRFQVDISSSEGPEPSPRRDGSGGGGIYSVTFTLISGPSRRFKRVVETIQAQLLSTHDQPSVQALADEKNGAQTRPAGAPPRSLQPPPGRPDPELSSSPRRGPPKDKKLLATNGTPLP

[5] = target: T2, Serine/threonine-protein kinase BRSK1 (Homo sapiens); conditions: at 1 µM
[6] = target: T3, Serine/threonine-protein kinase BRSK2 (Homo sapiens) (UniProt Q8IWQ3); conditions: at 0.1 µM
T3 sequence (whole entry): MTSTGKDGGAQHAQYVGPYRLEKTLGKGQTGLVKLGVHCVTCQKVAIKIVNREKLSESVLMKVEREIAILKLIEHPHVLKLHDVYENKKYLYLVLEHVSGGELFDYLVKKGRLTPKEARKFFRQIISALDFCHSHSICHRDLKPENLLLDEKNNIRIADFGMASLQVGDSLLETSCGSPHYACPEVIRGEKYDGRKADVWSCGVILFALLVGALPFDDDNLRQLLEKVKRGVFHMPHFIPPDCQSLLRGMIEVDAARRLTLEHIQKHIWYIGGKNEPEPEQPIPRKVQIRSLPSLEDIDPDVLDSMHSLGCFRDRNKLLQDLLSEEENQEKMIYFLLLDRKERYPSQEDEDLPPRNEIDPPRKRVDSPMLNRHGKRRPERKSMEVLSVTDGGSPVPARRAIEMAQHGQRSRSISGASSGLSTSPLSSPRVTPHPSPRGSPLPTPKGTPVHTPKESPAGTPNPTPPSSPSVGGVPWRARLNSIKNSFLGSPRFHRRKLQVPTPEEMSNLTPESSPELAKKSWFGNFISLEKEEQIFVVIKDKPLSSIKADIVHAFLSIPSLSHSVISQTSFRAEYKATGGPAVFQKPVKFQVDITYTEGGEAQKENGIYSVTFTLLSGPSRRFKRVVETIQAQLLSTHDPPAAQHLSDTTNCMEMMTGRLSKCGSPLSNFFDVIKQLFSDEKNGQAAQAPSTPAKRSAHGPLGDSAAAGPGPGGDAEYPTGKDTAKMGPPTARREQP

[7] = target: T3, Serine/threonine-protein kinase BRSK2 (Homo sapiens); conditions: at 1 µM
[8] = target: Calcium/calmodulin-dependent protein kinase type 1D (Homo sapiens) (UniProt Q8IU85); conditions: at 0.1 µM
Calcium/calmodulin-dependent protein kinase type 1D (Homo sapiens), sequence (Q8IU85 whole entry, looked up): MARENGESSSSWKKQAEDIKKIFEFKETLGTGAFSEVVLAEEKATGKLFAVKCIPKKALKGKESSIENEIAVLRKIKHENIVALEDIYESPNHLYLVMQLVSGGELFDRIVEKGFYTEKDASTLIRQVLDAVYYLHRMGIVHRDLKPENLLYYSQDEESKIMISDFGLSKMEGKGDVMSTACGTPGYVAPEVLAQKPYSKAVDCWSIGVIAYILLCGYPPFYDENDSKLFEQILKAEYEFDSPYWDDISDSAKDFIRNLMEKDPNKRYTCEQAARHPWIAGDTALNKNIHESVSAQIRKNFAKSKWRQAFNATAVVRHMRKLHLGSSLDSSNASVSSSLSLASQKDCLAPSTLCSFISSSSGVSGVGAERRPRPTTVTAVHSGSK

[9] = target: Calcium/calmodulin-dependent protein kinase type 1D (Homo sapiens) (UniProt Q8IU85); conditions: at 1 µM
[10] = target: Calcium/calmodulin-dependent protein kinase type II subunit alpha (Homo sapiens) (UniProt Q9UQM7); conditions: at 0.1 µM
Calcium/calmodulin-dependent protein kinase type II subunit alpha (Homo sapiens), sequence (Q9UQM7 whole entry): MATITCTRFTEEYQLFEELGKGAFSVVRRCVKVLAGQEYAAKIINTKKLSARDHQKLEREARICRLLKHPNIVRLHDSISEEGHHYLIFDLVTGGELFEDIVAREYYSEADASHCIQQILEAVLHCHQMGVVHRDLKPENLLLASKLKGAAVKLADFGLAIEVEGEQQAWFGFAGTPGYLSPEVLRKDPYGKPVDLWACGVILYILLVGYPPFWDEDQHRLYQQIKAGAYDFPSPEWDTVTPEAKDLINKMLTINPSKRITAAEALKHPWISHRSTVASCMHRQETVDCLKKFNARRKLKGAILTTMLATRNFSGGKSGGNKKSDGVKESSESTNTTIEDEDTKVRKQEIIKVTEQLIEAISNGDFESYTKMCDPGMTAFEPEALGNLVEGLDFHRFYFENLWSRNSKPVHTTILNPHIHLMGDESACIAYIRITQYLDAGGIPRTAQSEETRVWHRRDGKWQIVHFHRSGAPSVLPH

[11] = target: Calcium/calmodulin-dependent protein kinase type II subunit alpha (Homo sapiens) (UniProt Q9UQM7); conditions: at 1 µM
[12] = target: Calcium/calmodulin-dependent protein kinase type II subunit delta (Homo sapiens) (UniProt Q13557); conditions: at 0.1 µM
Calcium/calmodulin-dependent protein kinase type II subunit delta (Homo sapiens), sequence (Q13557 whole entry): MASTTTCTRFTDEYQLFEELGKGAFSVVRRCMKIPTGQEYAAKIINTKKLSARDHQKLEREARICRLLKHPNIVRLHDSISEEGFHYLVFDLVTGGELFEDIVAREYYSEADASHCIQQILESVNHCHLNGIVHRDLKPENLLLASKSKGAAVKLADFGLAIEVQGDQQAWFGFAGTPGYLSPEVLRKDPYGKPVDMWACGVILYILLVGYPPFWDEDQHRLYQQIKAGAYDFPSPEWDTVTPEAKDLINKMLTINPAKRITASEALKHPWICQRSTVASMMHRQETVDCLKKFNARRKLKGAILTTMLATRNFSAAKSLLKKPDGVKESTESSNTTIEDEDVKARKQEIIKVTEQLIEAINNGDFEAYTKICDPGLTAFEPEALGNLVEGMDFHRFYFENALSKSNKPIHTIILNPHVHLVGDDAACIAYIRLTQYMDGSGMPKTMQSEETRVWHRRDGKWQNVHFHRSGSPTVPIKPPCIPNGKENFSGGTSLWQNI

[13] = target: Calcium/calmodulin-dependent protein kinase type II subunit delta (Homo sapiens) (UniProt Q13557); conditions: at 1 µM
[14] = target: T4, Calcium/calmodulin-dependent protein kinase type IV (Homo sapiens) (UniProt Q16566); conditions: at 0.1 µM
T4 sequence (whole entry): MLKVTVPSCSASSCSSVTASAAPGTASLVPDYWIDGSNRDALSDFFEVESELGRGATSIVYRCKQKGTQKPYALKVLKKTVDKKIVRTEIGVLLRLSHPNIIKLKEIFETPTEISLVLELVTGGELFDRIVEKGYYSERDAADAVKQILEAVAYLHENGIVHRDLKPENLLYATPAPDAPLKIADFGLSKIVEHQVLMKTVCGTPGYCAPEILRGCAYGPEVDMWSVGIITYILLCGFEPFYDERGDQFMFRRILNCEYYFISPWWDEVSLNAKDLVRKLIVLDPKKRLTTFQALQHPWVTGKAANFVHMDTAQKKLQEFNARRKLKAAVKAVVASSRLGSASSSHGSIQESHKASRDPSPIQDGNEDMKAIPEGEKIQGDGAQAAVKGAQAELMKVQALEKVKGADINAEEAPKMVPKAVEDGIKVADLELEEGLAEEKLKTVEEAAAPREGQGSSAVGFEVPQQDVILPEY

[15] = target: T4, Calcium/calmodulin-dependent protein kinase type IV (Homo sapiens); conditions: at 1 µM
[16] = target: T5, Serine/threonine-protein kinase Chk1 (Homo sapiens) (UniProt O14757); conditions: at 0.1 µM
T5 sequence (whole entry): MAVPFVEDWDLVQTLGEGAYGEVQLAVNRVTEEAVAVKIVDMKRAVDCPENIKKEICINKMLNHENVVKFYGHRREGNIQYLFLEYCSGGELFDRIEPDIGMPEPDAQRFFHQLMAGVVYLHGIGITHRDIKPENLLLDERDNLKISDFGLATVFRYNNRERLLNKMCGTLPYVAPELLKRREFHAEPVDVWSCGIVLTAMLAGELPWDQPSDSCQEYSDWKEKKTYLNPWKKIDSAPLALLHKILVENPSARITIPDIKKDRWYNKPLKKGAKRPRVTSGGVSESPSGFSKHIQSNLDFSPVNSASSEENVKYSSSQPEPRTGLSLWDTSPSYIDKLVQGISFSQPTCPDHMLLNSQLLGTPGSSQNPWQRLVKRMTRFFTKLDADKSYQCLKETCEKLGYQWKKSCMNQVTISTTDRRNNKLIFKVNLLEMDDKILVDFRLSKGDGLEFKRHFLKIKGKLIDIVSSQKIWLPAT

[17] = target: T5, Serine/threonine-protein kinase Chk1 (Homo sapiens); conditions: at 1 µM
[18] = target: Serine/threonine-protein kinase Chk2 (Homo sapiens) (UniProt O96017); conditions: at 0.1 µM
Serine/threonine-protein kinase Chk2 (Homo sapiens), sequence (O96017 whole entry): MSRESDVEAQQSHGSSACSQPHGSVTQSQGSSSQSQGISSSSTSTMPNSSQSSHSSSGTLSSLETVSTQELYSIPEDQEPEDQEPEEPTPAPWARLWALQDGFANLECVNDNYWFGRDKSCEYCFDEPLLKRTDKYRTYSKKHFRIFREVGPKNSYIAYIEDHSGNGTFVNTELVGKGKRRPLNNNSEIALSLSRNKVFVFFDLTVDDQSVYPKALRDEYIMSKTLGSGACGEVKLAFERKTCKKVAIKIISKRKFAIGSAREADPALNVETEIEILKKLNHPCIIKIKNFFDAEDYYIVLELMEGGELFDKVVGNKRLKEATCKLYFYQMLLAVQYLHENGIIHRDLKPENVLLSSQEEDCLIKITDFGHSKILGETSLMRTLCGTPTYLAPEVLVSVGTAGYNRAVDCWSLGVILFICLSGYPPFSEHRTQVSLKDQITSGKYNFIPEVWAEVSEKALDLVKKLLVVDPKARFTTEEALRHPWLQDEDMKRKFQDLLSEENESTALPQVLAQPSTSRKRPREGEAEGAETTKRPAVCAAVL

[19] = target: Serine/threonine-protein kinase Chk2 (Homo sapiens) (UniProt O96017); conditions: at 1 µM
[20] = target: Death-associated protein kinase 1 (Homo sapiens) (UniProt P53355); conditions: at 0.1 µM;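 note: reported figure is the mean inhibition of DAPK1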
Death-associated protein kinase 1 (Homo sapiens), sequence (P53355 whole entry, looked up): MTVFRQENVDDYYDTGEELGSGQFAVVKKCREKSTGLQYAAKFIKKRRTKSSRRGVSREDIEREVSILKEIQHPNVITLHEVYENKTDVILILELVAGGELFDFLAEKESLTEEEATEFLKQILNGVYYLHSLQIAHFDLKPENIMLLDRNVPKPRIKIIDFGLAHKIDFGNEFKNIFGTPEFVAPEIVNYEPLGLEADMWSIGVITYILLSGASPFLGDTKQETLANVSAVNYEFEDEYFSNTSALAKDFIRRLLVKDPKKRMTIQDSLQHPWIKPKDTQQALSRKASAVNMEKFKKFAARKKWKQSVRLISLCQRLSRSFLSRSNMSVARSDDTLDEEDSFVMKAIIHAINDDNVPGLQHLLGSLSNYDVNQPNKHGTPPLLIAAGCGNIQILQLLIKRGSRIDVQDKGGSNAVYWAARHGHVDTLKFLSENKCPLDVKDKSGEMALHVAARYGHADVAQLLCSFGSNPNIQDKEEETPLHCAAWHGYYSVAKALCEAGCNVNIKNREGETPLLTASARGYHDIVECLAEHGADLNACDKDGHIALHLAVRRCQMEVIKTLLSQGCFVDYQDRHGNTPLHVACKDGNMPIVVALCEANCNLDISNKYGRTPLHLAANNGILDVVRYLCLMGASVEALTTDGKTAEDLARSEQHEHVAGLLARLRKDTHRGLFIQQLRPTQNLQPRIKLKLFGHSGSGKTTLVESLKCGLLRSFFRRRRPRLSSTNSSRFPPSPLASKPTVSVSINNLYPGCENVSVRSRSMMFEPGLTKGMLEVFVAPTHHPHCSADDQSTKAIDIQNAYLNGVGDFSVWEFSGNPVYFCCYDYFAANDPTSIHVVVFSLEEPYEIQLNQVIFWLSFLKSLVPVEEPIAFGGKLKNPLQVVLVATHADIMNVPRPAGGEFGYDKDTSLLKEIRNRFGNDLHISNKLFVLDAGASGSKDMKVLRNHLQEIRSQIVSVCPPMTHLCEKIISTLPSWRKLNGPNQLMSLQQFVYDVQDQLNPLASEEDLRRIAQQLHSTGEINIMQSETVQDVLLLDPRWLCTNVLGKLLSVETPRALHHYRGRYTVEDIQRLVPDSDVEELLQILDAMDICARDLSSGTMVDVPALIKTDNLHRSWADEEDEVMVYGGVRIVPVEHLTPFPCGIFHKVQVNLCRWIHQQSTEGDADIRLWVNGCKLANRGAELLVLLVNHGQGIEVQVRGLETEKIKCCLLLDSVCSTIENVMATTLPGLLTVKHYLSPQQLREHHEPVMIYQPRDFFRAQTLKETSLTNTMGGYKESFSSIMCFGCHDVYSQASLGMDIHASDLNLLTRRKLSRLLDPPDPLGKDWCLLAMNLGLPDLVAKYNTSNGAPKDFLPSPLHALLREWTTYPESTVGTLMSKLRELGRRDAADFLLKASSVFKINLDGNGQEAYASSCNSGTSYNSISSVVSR

5'-AMP-activated protein kinase catalytic subunit alpha-2 (Homo sapiens), sequence (P54646 whole entry, looked up): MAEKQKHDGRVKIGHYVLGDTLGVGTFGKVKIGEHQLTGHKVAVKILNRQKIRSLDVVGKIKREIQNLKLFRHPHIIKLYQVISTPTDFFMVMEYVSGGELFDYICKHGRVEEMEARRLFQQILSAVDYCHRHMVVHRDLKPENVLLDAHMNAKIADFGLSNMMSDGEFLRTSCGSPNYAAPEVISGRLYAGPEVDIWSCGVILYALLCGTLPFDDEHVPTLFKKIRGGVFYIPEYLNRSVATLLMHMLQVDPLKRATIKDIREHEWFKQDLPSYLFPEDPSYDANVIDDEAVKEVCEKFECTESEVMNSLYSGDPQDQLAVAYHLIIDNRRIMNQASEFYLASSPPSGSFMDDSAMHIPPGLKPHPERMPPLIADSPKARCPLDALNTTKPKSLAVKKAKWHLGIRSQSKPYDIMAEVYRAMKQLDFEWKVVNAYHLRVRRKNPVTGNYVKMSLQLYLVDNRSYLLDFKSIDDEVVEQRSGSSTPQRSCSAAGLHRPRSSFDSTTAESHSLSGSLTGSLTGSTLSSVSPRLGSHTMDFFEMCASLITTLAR

SMILES | inhibition [1] | inhibition [2] | inhibition [3] | inhibition [4] | inhibition [5] | inhibition [6] | inhibition [7] | inhibition [8] | inhibition [9] | inhibition [10] | inhibition [11] | inhibition [12] | inhibition [13] | inhibition [14] | inhibition [15] | inhibition [16] | inhibition [17] | inhibition [18] | inhibition [19] | inhibition [20]
CCN(CC)S(=O)(=O)c1ccc(OC)c(Nc2ncc(-c3ccccc3)o2)c1 | 0.95% | 5.96% | 3.38% | -0.07% | 0.94% | 3.36% | 6.08% | 0.13% | -0.06% | 3.02% | 6.08% | 2.08% | 8.27% | -0.4% | -1.66% | 1.49% | 2.79% | -0.98% | 2.66% | 4%
Cc1ccc(O)cc1Nc1ccnc2cc(-c3ccccn3)ccc12 | 6.05% | 4.17% | 7.44% | 3.63% | 5.99% | 3.25% | 3.89% | 1.22% | 1.32% | 6.72% | 5.11% | 4.51% | 6.51% | -0.2% | 0.26% | 4.18% | 4.5% | 3.95% | 5.81% | 3.99%
Cc1cccc(Nc2ncc(-c3ccccc3)o2)c1 | 6.16% | 2.69% | 19.2% | 0.14% | 0.64% | 1.19% | 4.26% | 1.45% | 3.78% | 4.05% | 7.1% | 4.42% | 6.85% | 1.87% | 4.2% | 4.59% | 6.26% | 3.02% | 6.44% | 5.26%
O=C(O[C@H]1CN[C@H](C#Cc2cc3ncnc(Nc4ccc(Cc5ccccc5)cc4)c3s2)C1)N1CCOCC1 | 1.84% | -3.65% | -2.64% | 0.3% | 2.86% | 1.6% | 2.92% | -0.64% | -0.69% | 0.64% | -1.9% | 1.04% | -0.85% | -0.04% | -2.21% | 1.79% | 0.1% | 0.28% | 0.95% | 4.84%
Cc1cccc2c1NC(=O)/C2=N\Nc1ccc(S(N)(=O)=O)cc1 | 4.04% | 4.52% | 19% | 1.12% | 3.16% | 0.94% | 4.49% | 0.23% | 1.75% | 4.56% | 3.33% | 3.36% | 3.56% | 0.62% | 1.1% | 0.95% | 5.04% | 1.68% | 2.64% | 3.69%
CNC(=O)c1cccc(C#Cc2cncnc2Nc2ccc(OCc3cccc(F)c3)c(Cl)c2)c1 | 1.89% | 0.54% | 8.68% | -0.7% | 2.56% | 1.59% | 4.03% | -1.04% | -0.89% | 1.34% | 1.97% | 0.91% | 1.19% | -0.97% | -3.36% | -1.85% | -0.79% | 0.62% | 2.35% | -1.4%
CCn1cc(-c2ccnc3[nH]ccc23)c(-c2cccc(NC(=O)Nc3ccc(OCc4ccccc4)cc3)c2)n1 | 2.24% | -0.37% | 1.67% | -0.66% | 3.32% | 1.2% | 0.5% | 1.03% | 4.92% | 1.2% | -2.25% | 1.86% | -0.28% | 0.6% | -0.67% | 1.82% | -1.06% | -0.17% | -0.76% | 1.61%
